Records with an inconclusive call do not appear. Entries that show only a call come without a potency. Calls of active or inactive are those of the source. Calls follow the shape of the dose curve; as a rule, active = well fitted curve in the direction sought with a large enough effect in the repeat runs; inconclusive = weak or mixed curves; inactive = no such curve, though single readings can be large; an effect the other way counts as inactive or inconclusive.

The first assay can be described thus: qHTS RealTime-Glo MT Cell Viability Assay in HEK293 cells - 16 hour (AID 1224872). Also: nearly all actives have a fitted effect of over 50% in size. Also: potency is read from the fitted curve at half-maximal effect. As to activity change, negative = cytotoxicity: top concentration of the series differs between compounds. As to conditions: RealTime-Glo luminescence; series mostly up to 76.8 µM. In outline: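 Viability tracked continuously by luminescence as live cells reduce a prosubstrate for NanoLuc; HEK293 cells preincubated 5 h, compound-treated at 37 C, and read at 0, 8, 16, 24, 32 and 40 h.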
Take `OCCCCC(O)CO` (centres undefined): the Potency result was “inactive”.
Same read-out and setting: as for `Cc1cccc2nccnc12`, the entry is “inactive”; as for `CN(C)C(=O)CNC(=O)Cc1ccccc1`, “inactive”.
Still for that read-out and setting: as for `CN(CCOc1ccc(NS(C)(=O)=O)cc1)CCc1ccc(NS(C)(=O)=O)cc1`, the entry is “inactive”.
Same read-out and setting: as for `C=CC(OCC)OCC`, the entry is “inactive”; as for `CCCCCCCCSCC`, “inactive”.
`Cc1[nH]cnc1-c1ccc(Cl)cc1`: the Potency entry is “inactive”.
Same read-out and setting: to `c1ccc2c(c1)ccc1c3ccccc3ccc21` belongs “inactive”; to `NS(=O)(=O)c1cc2c(cc1Cl)CN(C1CCCCC1)C2=O`, 10.7 µM (active).
Take `Oc1cn2c(n1)Nc1ccc(Cl)c(Cl)c1C2`: the activity change, negative = cytotoxicity is 6.18% [at 15.8 µM] (inactive).
For the compound `CCOC(=O)c1ncn2c1CN(C)C(=O)c1cc(F)ccc1-2`, the Potency entry is “inactive”.
The same measure, in the same setting: as for `CN1C(C)(C)CCCC1(C)C`, the entry is “inactive”.
On the same count and under the same terms, to `CC(C)(C)c1cc(CCC(=O)NN)cc(C(C)(C)C)c1O` belongs “inactive”.
Take `C[Si](C)=O`: the activity change, negative = cytotoxicity was 2.27% [at 6.97 µM] (inactive).
With `CCc1ccc(C=O)cc1`, the Potency entry was “inactive”.
Same read-out and setting: to `CC(=O)OC(C)OC(=O)C(C)c1ccc(-c2ccccc2)c(F)c1` (centres undefined) belongs “inactive”.
The same measure, in the same setting: as for `COP(=O)(OC)OC(c1ccc(Cl)cc1)P(=O)(OC)OC` (centres undefined), the entry is “inactive”.
On the same count and under the same terms, as for `CCOCCOCCOCC`, the entry is “inactive”; as for `CC1=C(C(=O)O)N2C(=O)[C@@H](NC(=O)[C@H](N)c3ccc(O)cc3)[C@H]2SC1`, “inactive”; as for `COc1ccc2c(c1OC)C(=O)O[C@@H]2[C@H]1c2c(cc3c(c2OC)OCO3)CCN1C`, “inactive”.
Consider `CC(C)CC(=O)O`, for which the Potency entry is “inactive”.
Same read-out and setting: to `CC(COC(C)(C)C)OCCCO` (centres undefined) belongs “inactive”.
Same read-out and setting: as for `CC(C)CCCCOC(=O)c1ccccc1C(=O)OCCCCC(C)C`, the entry is “inactive”; as for `CC(CO)c1ccccc1` (centres undefined), “inactive”; as for `CC(=O)NCc1c(I)c(NC(C)=O)c(I)c(C(=O)O)c1I`, “inactive”.
On the same count and under the same terms, to `O=C(OCC(COC(=O)c1cccnc1)(COC(=O)c1cccnc1)COC(=O)c1cccnc1)c1cccnc1` belongs “inactive”; to `CCOC(=O)c1ccc(OC(=O)CCCCCN=C(N)N)cc1`, “inactive”; to `CC(C)(C)c1n[nH]c(=S)n(N)c1=O`, “inactive”.
Regarding `CC(C)C(=O)OCCc1ccccc1`, the Potency result is “inactive”.
Still for that read-out and setting: as for `CC(=O)Nc1ccc(S(=O)(=O)Cl)cc1`, the entry is “inactive”.
The same measure, in the same setting: to `CCCCOC(=O)c1ccccc1` belongs “inactive”; to `CCCCCCN`, “inactive”.
On the same count and under the same terms, as for `Cc1ccccc1OCC(O)CO` (centres undefined), the entry is “inactive”.
Turning to `COC(=O)C1CC(=O)C(C(=O)OC)CC1=O` (centres undefined), the activity change, negative = cytotoxicity was 7.32% [at 6.97 µM] (inactive).
Take `BrCc1cccc(Oc2ccccc2)c1`: the Potency entry is “inactive”.
Still for that read-out and setting: to `Cc1cccc(OCC(O)CNC(C)(C)C)c1C` (centres undefined) belongs “inactive”.
Still for that read-out and setting: to `OCCC(F)(F)C(F)(F)C(F)(F)C(F)(F)C(F)(F)C(F)(F)C(F)(F)C(F)(F)F` belongs “inactive”.

The nature of a further assay: qHTS RealTime-Glo MT Cell Viability Assay in HepG2 cells - 8 hour (AID 1224873). Also: nearly all actives have a fitted effect of over 55% in size. As to conditions: RealTime-Glo luminescence; series mostly up to 76.8 µM. In outline:
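Real-time viability: cells seeded at 600 per well together with NanoLuc and cell-permeant prosubstrate, compounds added after 5 h incubation. Luminescence tracked at 0, 8, 16, 24, 32 and 40 h of exposure.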
On the technique in general: qHTS replaces the single test concentration by a dilution series.
Regarding `OCCCCC(O)CO` (centres undefined), the call was inactive.
Same read-out and setting: to `Cc1cccc2nccnc12` belongs “inactive”; to `CN(C)C(=O)CNC(=O)Cc1ccccc1`, “inactive”; to `CN(CCOc1ccc(NS(C)(=O)=O)cc1)CCc1ccc(NS(C)(=O)=O)cc1`, “inactive”.
As to `C=CC(OCC)OCC`, the result was inactive.
On the same count and under the same terms, to `CCCCCCCCSCC` belongs “inactive”; to `Cc1[nH]cnc1-c1ccc(Cl)cc1`, “inactive”; to `c1ccc2c(c1)ccc1c3ccccc3ccc21`, “inactive”.
As to `NS(=O)(=O)c1cc2c(cc1Cl)CN(C1CCCCC1)C2=O`, the compound was called inactive.
Turning to `Oc1cn2c(n1)Nc1ccc(Cl)c(Cl)c1C2`, the viability change, negative = cytotoxic was -0.13% [at 15.8 µM] (inactive).
On to `CCOC(=O)c1ncn2c1CN(C)C(=O)c1cc(F)ccc1-2`, for which the result was inactive.
On the same count and under the same terms, as for `CN1C(C)(C)CCCC1(C)C`, the entry is “inactive”; as for `CC(C)(C)c1cc(CCC(=O)NN)cc(C(C)(C)C)c1O`, “inactive”.
As for `C[Si](C)=O`, the viability change, negative = cytotoxic was 1.52% [at 6.97 µM] (inactive).
As to `CCc1ccc(C=O)cc1`, the compound was classed as inactive.
Still for that read-out and setting: as for `CC(=O)OC(C)OC(=O)C(C)c1ccc(-c2ccccc2)c(F)c1` (centres undefined), the entry is “inactive”.
The same measure, in the same setting: to `COP(=O)(OC)OC(c1ccc(Cl)cc1)P(=O)(OC)OC` (centres undefined) belongs “inactive”.
Consider `CCOCCOCCOCC`, for which the compound was classed as inactive.
In the case of `CC1=C(C(=O)O)N2C(=O)[C@@H](NC(=O)[C@H](N)c3ccc(O)cc3)[C@H]2SC1`, the compound was called inactive.
Consider `COc1ccc2c(c1OC)C(=O)O[C@@H]2[C@H]1c2c(cc3c(c2OC)OCO3)CCN1C`, for which the compound was classed as inactive.
Turning to `CC(C)CC(=O)O`, the call was inactive.
On the same count and under the same terms, as for `CC(COC(C)(C)C)OCCCO` (centres undefined), the entry is “inactive”.
The same measure, in the same setting: as for `CC(C)CCCCOC(=O)c1ccccc1C(=O)OCCCCC(C)C`, the entry is “inactive”; as for `CC(CO)c1ccccc1` (centres undefined), “inactive”.
On the same count and under the same terms, to `CC(=O)NCc1c(I)c(NC(C)=O)c(I)c(C(=O)O)c1I` belongs “inactive”; to `O=C(OCC(COC(=O)c1cccnc1)(COC(=O)c1cccnc1)COC(=O)c1cccnc1)c1cccnc1`, “inactive”.
Consider `CCOC(=O)c1ccc(OC(=O)CCCCCN=C(N)N)cc1`, for which the compound was classed as inactive.
The same measure, in the same setting: as for `CC(C)(C)c1n[nH]c(=S)n(N)c1=O`, the entry is “inactive”; as for `CC(C)C(=O)OCCc1ccccc1`, “inactive”; as for `CC(=O)Nc1ccc(S(=O)(=O)Cl)cc1`, “inactive”.
Turning to `CCCCOC(=O)c1ccccc1`, the outcome was inactive.
Still for that read-out and setting: to `CCCCCCN` belongs “inactive”; to `Cc1ccccc1OCC(O)CO` (centres undefined), “inactive”.
On to `COC(=O)C1CC(=O)C(C(=O)OC)CC1=O` (centres undefined), for which the viability change, negative = cytotoxic is -14.8% [at 6.97 µM] (inactive).
For `BrCc1cccc(Oc2ccccc2)c1`, the outcome was inactive.
Take `Cc1cccc(OCC(O)CNC(C)(C)C)c1C` (centres undefined): the result was inactive.
`OCCC(F)(F)C(F)(F)C(F)(F)C(F)(F)C(F)(F)C(F)(F)C(F)(F)C(F)(F)F`: the outcome was inactive.

These data come from PubChem BioAssay (Tox21).
